# Source: PubChem BioAssay
# The entries come from a sample that favours hits as a whole.
# CHX counter = counter-screen hit for Shiga toxin inhibitors, cycloheximide; AID 2314; actives 12% (n = 300,000); max response, %; cell reporter, cycloheximide protein synthesis inhibition counterscreen; in the data active = max response mostly above about 13%, no sharp cut-off; inactive = mostly below about 14%; note: read at 38.3 µM for the half of the compounds with a filed dose; 0% is about no effect
# VACV Venus inh = vaccinia inhibition (Venus reporter) | Potency, µM (highest dose often 36.5 µM), inactives show at the top dose activity change, negative = inhibition, usual class: inhibitors | actives 0.46% (n = 330,000) | Vaccinia virus Venus reporter expression, fluorescence; calls by dose curve; tested in A549 cells; note: potency is the fitted concentration of half-maximal effect; % is set by controls: 0 for no effect and ±100 for the full control effect; nearly all actives have a fitted effect of over 30% in size
# VACV mCherry inh = vaccinia inhibition (mCherry reporter); Vaccinia virus mCherry reporter infection, fluorescence; Potency, µM (series often up to 36.5 µM), inactives show at the highest dose activity change, negative = inhibition, actives largely listed as inhibitors; actives 0.63% (n = 310,000); AID 720579; calls by dose curve; tested in A549 cells; note: potency is the fitted concentration of half-maximal effect; % is set by controls: 0 for no effect and ±100 for the full control effect; nearly all actives have a fitted effect of over 35% in size
# MARV entry inh = inhibitors of Marburg virus binding or cell entry; Marburg virus pseudotyped entry inhibition, cell reporter; Potency, µM (highest dose often 37.8 µM), without a hit: at the top dose activity change, negative = inhibition, usual class: inhibitors; actives 1.8% (n = 300,000); calls by dose curve; tested in HEK293 cells; note: potency is the fitted concentration of half-maximal effect; % is set by controls: 0 for no effect and ±100 for the full control effect
# Shiga inhibitor = Shiga toxin inhibition | Vero cells, Shiga toxin protein synthesis inhibition reporter | inhibition, % at 38.7 µM | actives 9.2% (n = 290,000); in the data active = inhibition mostly above about 28%, no sharp cut-off; inactive = mostly below about 43%; note: 0% is about no effect
# LASV entry inh = Lassa virus entry inhibition | Lassa virus pseudotype entry inhibition, cell reporter | Potency, µM (titrated, usually from 37.9 µM), for the others: at the top dose activity change, negative = inhibition, actives largely listed as inhibitors | actives 1.2% (n = 300,000) | AID 540256; calls by dose curve; tested in HEK293 cells; note: potency is the fitted concentration of half-maximal effect; % is set by controls: 0 for no effect and ±100 for the full control effect; nearly all actives have a fitted effect of over 50% in size
# Starred values were filed as active, the others as inactive; i = inactive; ? = inconclusive; nt = not tested or not shown; + = active, no number; [ ] = dose if it differs, or a comment.
SMILES,CHX counter,VACV Venus inh,VACV mCherry inh,MARV entry inh,Shiga inhibitor,LASV entry inh
O=C(/C=C/c1cccs1)N1CCN(c2ccccc2F)CC1,14.9*,0.1%,-11.9%,9.6%,63.4*,11.6%
O=C(c1cc2sccc2n1Cc1ccc(F)cc1)N1CCN(c2nc3ccccc3s2)CC1,0.3,?,?,3.55µM*,10.0,-35.0%
Cc1nn(Cc2ccccc2Cl)c2sc(C(=O)NC(C)(C)C)cc12,-4.3,-25.7%,?,?,-13.9,?
Cc1c(CCC(=O)NCCc2ccc(Cl)cc2)c(=O)oc2c(C)c(O)ccc12,nt,7.6%,-2.4%,7.7%[46.1 µM],nt,5.1%[46.1 µM]
Cc1ccc(N=CNc2ccc(C)cc2C)c(C)c1,-1.9,-0.1%[7.34 µM],-0.3%[7.34 µM],-3.5%[46.1 µM],-2.5,9.2%
CCOc1ccc2nc(SCC(=O)NC(=O)C(C)C)sc2c1,16.5,2.6%,i,-4.5%[46.1 µM],17.4,6.8%
OC(c1ccc(Cl)cc1)c1ncc(-c2ccc(Oc3ccccc3)cc2)[nH]1 (configuration not stated),nt,?,10µM*,nt,nt,nt
COc1ccc(Cl)cc1NC(=O)Cn1nnc(C(=O)NCc2cccs2)c1N,nt,-21.0%,i,?,nt,-23.2%[46.1 µM]
Brc1cccc[n+]1CCCCCC[n+]1ccccc1Br,nt,-11.7%,-13.9%,nt,nt,nt
COc1ccc(C(=O)Nc2ccc(OCC(F)(F)C(F)F)c(C(F)(F)F)c2)cc1OC,-1.4,?,?,?,9.2,17.8µM*
O=C(CCc1ccc(S(=O)(=O)N2CCOCC2)cc1)Nc1nc(COc2ccccc2)cs1,0.9,nt,nt,20.6µM*,-17.4,-19.6%
Cc1nn(C)c(C)c1CCC(=O)NC1CC(C)(C)Cc2c1cnn2-c1ccccc1 (configuration not stated),0.8,-15.1%,-12.7%,-1.2%,-8.8,8.5%
CC(=O)Nc1ccc(SCc2csc(C)n2)cc1,14.5,-5.9%,9.3%,1.2%[46.1 µM],47.3*,7.8%
C=C(C)Cn1c(=O)c2c(nc3n2CCN3c2ccc(CC)cc2)n(C)c1=O,nt,-18.3%,-23.8%,nt,nt,16.9%[46.1 µM]
O=C(Cc1ccccc1)N(Cc1cccnc1)c1nc2ccc(F)cc2s1,nt,-9.7%,-1.8%,nt,nt,-12.3%[46.1 µM]
Cc1ccc(NC(=O)c2cc3cccc([N+](=O)[O-])c3[nH]2)cc1,45.9*,nt,nt,nt,83.9*,nt
O=C1OC(c2ccc(Cl)cc2)/C(=C(/O)c2ccccc2)C1=O (configuration not stated),37.1*,nt,nt,5.8%,65.4*,7.4%
CCOC(=O)c1[nH]c(C)c(C(=O)Nc2ccc(C)c(C)c2)c1C,14.6*,nt,nt,nt,13.1,nt
COc1ccc(C)c2sc(NC(=O)C3=COCCO3)nc12,12.4*,nt,nt,nt,27.2*,nt
Cc1ccc(S(=O)(=O)c2nnn3c2nc(NCCc2ccccc2)c2sccc23)cc1,nt,?,?,nt,nt,-1.6%[46.1 µM]
COc1cccc(/C=N/NC(=O)c2cc(-c3ccccn3)nc3ccccc23)c1O,nt,?,1µM*,?,nt,?
CCc1ccc(C(=O)COC(=O)c2cncc(Br)c2)cc1,39.9*,-9.5%,-1.1%,28.2%[46.1 µM],32.8,7.4%
O=C(NNC(=O)c1cc(-c2ccncc2)nc2ccccc12)c1ccccc1O,nt,?,12.6µM*,-26.3%[46.1 µM],nt,3.3%
CN(C(=O)CSc1nnc(-c2cccs2)n1C1CC1)C1CCS(=O)(=O)C1 (configuration not stated),nt,-0.9%,-14.0%,29.8%,nt,-0.3%[46.1 µM]
CCN(CC)S(=O)(=O)c1ccc2nc(NC(=O)c3ccco3)sc2c1,29.0*,-8.4%,i,?,77.6*,?
SMILES,CHX counter,VACV Venus inh,VACV mCherry inh,MARV entry inh,Shiga inhibitor,LASV entry inh
O=C1CCCC2=C1C(c1ccco1)Nc1ccc3ccccc3c12 (configuration not stated),33.2*,-18.3%,-22.1%,-4.5%,44.8*,-7.7%
O=C(NCc1cccnc1)c1cc(-c2ccccc2)on1,40.1*,-11.3%,i,-3.3%,152.6,-4.1%
COc1ccccc1-c1noc(-c2ccc(N3CCN(C)CC3)c([N+](=O)[O-])c2)n1,nt,-26.2%,-10.2%,3.9%[46.1 µM],nt,15.4%[46.1 µM]
CC(=O)Nc1cccc(NC(=O)c2ccc([N+](=O)[O-])cc2Cl)c1,1.5,-9.1%,-2.1%,4.1%,12.0,8.0%
CC(/C=C/c1ccccc1)=N/NC(=O)CNC(=O)c1ccc2c(c1)OCO2,-2.7,-19.0%,nt,4.7%,-7.4,3.4%
Cn1ncc(Cl)c(Oc2ccc(C(C)(C)C)cc2)c1=O,20.3*,-18.2%,-11.2%,?,-3.9,17.9%
Cc1ccc(S(=O)(=O)C2(C(=O)N3CCN(c4ccccc4F)CC3)CC2)cc1,-6.5,-4.3%,i,1.7%[46.1 µM],-4.1,4.1%[46.1 µM]
Cc1ccc2c(=O)cc(C(=O)Nc3ccc(S(=O)(=O)N4CCCCC4)cc3)oc2c1,nt,-4.6%,-8.3%,?,nt,2.9%[46.1 µM]
CCOC(=O)c1ccc(NC(=O)CSc2nc3ncccc3[nH]2)cc1,23.2*,-8.8%,i,-3.1%,16.2*,11.2%
O=C(Nc1nc2ccccc2s1)c1ccc([N+](=O)[O-])o1,33.4*,nt,nt,nt,48.0*,nt
Cc1ccc(S(=O)(=O)Nc2nc3ccccc3nc2N2CCN(c3ccccc3F)CC2)cc1,-4.0,-11.8%,nt,1.0%[46.1 µM],-8.1,-10.7%
CC(C)(C)NC(=O)CCN(/N=C/c1ccc([N+](=O)[O-])o1)C1=NS(=O)(=O)c2ccccc21,-2.0,10µM*,?,?,-2.3,-2.5%
COCOc1c2c(c(OCOC)c3c(OCOC)cccc13)/C(=N/N[S+](=O)([O-])c1ccc(C)cc1)C1=C2CCCC1,nt,nt,nt,-17.4%[14.2 µM],nt,nt
COc1ccc(CNCCC(c2ccc(OC)cc2)c2ccccc2OC)cc1 (configuration not stated),-3.3,-26.3%,i,?,-4.3,-15.2%[46.1 µM]
CCCCn1cnc2c(cnn2-c2ccc(Cl)cc2)c1=O,10.8*,-8.1%,nt,-0.3%,18.3,-29.9%
COc1ccc2c(c1)c1c(c(=O)n(-c3cccc(Cl)c3)c(=O)n1C)n2C,nt,0.4%,-6.5%,nt,nt,-9.2%[46.1 µM]
C=CCc1ccc(OCc2ccc(C(=O)OC)o2)c(OC)c1,62.6*,-20.1%,i,?,86.9*,?
Cc1ccc(C(=O)C2CCNCC2)cc1,17.6,nt,nt,-38.4%,25.4,24.5%
COc1ccc(-c2cn3nc(N4CCCC(C(=O)Nc5cccc(OC)c5)C4)sc3n2)cc1 (configuration not stated),nt,-14.4%,-9.1%,nt,nt,-29.3%[46.1 µM]
Cc1ccc(CNC(=O)c2c(-c3cccc(Br)c3)noc2C)o1,nt,-16.4%,-10.3%,nt,nt,9.6%[46.1 µM]
COc1ccc2c(c1)CC/C(=C/c1ccco1)C2=O,56.4*,-9.0%,-12.7%,?,120.2*,?
CN(C)c1ccc(NC(=O)c2cccc(C(=O)Nc3ccc(N(C)C)cc3)n2)cc1,48.7*,-15.1%,i,?,+,?
Cc1ccc(OCCNC(=O)c2cccc(S(=O)(=O)NCc3ccccc3)c2)cc1,nt,?,-29.7%,6.31µM*,nt,?
Cc1nc2ccc(NC(=O)C3COc4ccccc4O3)cc2s1 (configuration not stated),40.9*,nt,nt,nt,84.5*,nt
O=C(NNC(=S)Nc1ccc(Cl)c(Cl)c1)c1cccc([N+](=O)[O-])c1,1.9,-18.7%,-26.3%,?,9.6,3.5%
Cc1ccc(S(=O)(=O)N(C)C)cc1NC(=O)CSc1nncs1,nt,-8.0%,i,?,nt,29.7%
CCS(=O)(=O)c1nc(S(=O)(=O)c2ccc(C)cc2)c(NCCCOC)s1,nt,-5.9%,-13.0%,-6.9%[46.1 µM],nt,?
